Source: PubChem
aSyn 5UTR inh: MLPCN primary screen, SNCA 5' untranslated region; alpha-synuclein 5'UTR reporter, inhibitor activity; inhibition, % (tested at 7.5 µM); 0.82% of 300,000 active; in the data active = inhibition above about 60%;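 note: H4 neuroglioblastoma cells stably carrying SNCA 5'UTR luciferase fusion; 0% = DMSO wells and 100% = positive control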
A1 inh: caspase 3/7 activation in MEF A1-2A-BIM cells, primary screen, A1 inhibitor project, cell-based, luminescence, HTS. 0.066% of 330,000 active. Caspase-Glo 3/7 luminescence, 3 h; percent of clofoctol response, vehicle zero. AID 2462, 2010. caspase activation, % (no concentration beside the values);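 active = over half of replicate activation scores above 10%, or exactly half above 10 with the replicate mean above 10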
Mdm2-MdmX inh: inhibitors of human Mdm2-MdmX association, primary screen, cell-based, luminescence, split luciferase, SaOS-2, uHTS; Protein Mdm4 (Homo sapiens) + E3 ubiquitin-protein ligase Mdm2 (Homo sapiens), …; SaOS-2 split-luciferase Mdm2/MdmX complementation; inhibition, % at 8 µM; 3% of 330,000 active; AID 485346, 2010;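 active = inhibition of at least 50% at 8 µM in the primary screen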
CSC inhib: cancer stem cell viability inhibitors, primary screen, luminescence; cancer stem cell-like cells viability; inhibition, % at 7.5 µM; 1.1% of 300,000 active; in the data active = inhibition above about 75%; tested in HMLE shEcad cells
Beta cell apopt: inhibitors of cytokine-induced beta cell apoptosis, primary screen, luminescence; protection from apoptosis, % (no concentration beside the values); AID 435005, 2010; INS-1E cytokine-induced death, ATP luminescence, 48 h; percent of positive-control rescue, neutral wells zero; 0.8% of 300,000 active;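 active = Every replicate reaches about 75%, or at least half do and their mean reaches it too, limit read from the data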;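 note: 0% = cytokine-treated negative control wells and 100% = positive control rescue; higher means more ATP so stronger rescue from cytokine killing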
Mdm2-MdmX conf: Mdm2-MdmX complex disruptors, retested hits, confirmation, luminescence, single concentration; 55% of 10,000 active; Mdm2-MdmX binding, luminescent assay; inhibition, % at 8 µM; AID 489028, 2010; shares compounds with Mdm2-MdmX inh; in the data active = inhibition above about 40%
Full FLuc ctr: full-length luciferase signal inhibition, confirmation, counter-screen for Mdm2/MdmX interaction inhibitor project, cell-based, single concentration, SaOS-2; 77% of 6,200 active; inhibition, % at 8 µM; SaOS-2 full-length luciferase counterscreen, luminescence; shares compounds with Mdm2-MdmX inh; AID 504607, 2011;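 active = mean inhibition at 8 µM reaching about 37%, which flags the compound as non-specific, limit read from the data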;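 note: p53-null SaOS-2 cells with luciferase driven by a doxycycline-inducible promoter; compound on cells about two nights before reading with doxycycline added after day one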
The depositor's hits bear a star. Shown are actives, neighbours in structure and some others; about 4.1% of the full set was active somewhere.

How did O=c1[nH]c(C2CCN(S(=O)(=O)c3ccc4c(c3)OCCO4)CC2)nc2c1nnn2Cc1c(F)cccc1Cl do in these assays?
aSyn 5UTR inh: 27.3; A1 inh: -0.4; Mdm2-MdmX inh: 56.3*; CSC inhib: 20.9; Beta cell apopt: -5.4; Mdm2-MdmX conf: 46.6*; Full FLuc ctr: 59.1*

What do the screens show for `O=C(Nc1ccc(Cl)c(Cl)c1)Nc1nnc(CSc2ccccc2)s1`?
aSyn 5UTR inh: 39.7; A1 inh: 0.5; Mdm2-MdmX inh: 94.8*; CSC inhib: 44.3; Beta cell apopt: 99.6*; Mdm2-MdmX conf: 77.2*; Full FLuc ctr: 49.6*

Results for Cc1ccc(S(=O)(=O)c2nc(S(C)(=O)=O)sc2N2CCCCCC2)cc1 ?
aSyn 5UTR inh: -113.0; A1 inh: -1.4; Mdm2-MdmX inh: -9.9; CSC inhib: 15.4; Beta cell apopt: -12.0

Results for Cc1nc2ccccc2cc1OCc1ccccc1 ?
aSyn 5UTR inh: -45.8; A1 inh: -0.3; Mdm2-MdmX inh: 8.5; CSC inhib: -5.9; Beta cell apopt: 43.3

How did O=C(NCc1ccco1)/C(=C/c1ccc(C(F)(F)F)cc1)c1nc2ccccc2[nH]1 do in these assays?
aSyn 5UTR inh: -93.6; A1 inh: 0.1; Mdm2-MdmX inh: 20.8; CSC inhib: 37.9; Beta cell apopt: -4.6

Results for C#CC(=O)N(c1cc(OC)ccc1OC)C(C(=O)NC1CCCC1)c1cccs1 (stereo not given) ?
aSyn 5UTR inh: 25.2; A1 inh: 4.4; Mdm2-MdmX inh: 100.3*; CSC inhib: 21.1; Beta cell apopt: 6.0; Mdm2-MdmX conf: 100.1*; Full FLuc ctr: 52.1*

What do the screens show for `COc1ccc(N2CCN(C(=O)COc3ccc4c(C)c(C)c(=O)oc4c3C)CC2)cc1`?
aSyn 5UTR inh: 10.8; A1 inh: -0.5; Mdm2-MdmX inh: 53.3*; CSC inhib: -2.7; Beta cell apopt: 1.0; Mdm2-MdmX conf: 20.0

Results for C=CCC[C@@H](Cc1ccc(F)cc1)C(=O)OC[C@H](Cc1c[nH]c2ccccc12)NC(=O)[C@@H](CC=C)CC(=O)NCCO ?
A1 inh: 0.6; Mdm2-MdmX inh: 31.7; Beta cell apopt: -1.4

How did COc1ccccc1NC(=O)CN1CCN(C2c3ccccc3-c3ccccc32)CC1 do in these assays?
aSyn 5UTR inh: 21.7; A1 inh: -0.1; Mdm2-MdmX inh: 38.2; CSC inhib: 59.5; Beta cell apopt: 3.9

Results for O=C1c2ccccc2C(=O)N1CCc1ccccn1 ?
aSyn 5UTR inh: -28.6; A1 inh: 0.0; Mdm2-MdmX inh: 19.6; CSC inhib: -3.3; Beta cell apopt: -5.2

How did COc1ccc(CNC(=O)CN(Cc2ccc(C)cc2)C(=O)c2csnn2)cc1 do in these assays?
aSyn 5UTR inh: 4.7; A1 inh: -0.9; Mdm2-MdmX inh: 6.9; CSC inhib: 1.5; Beta cell apopt: -1.5

Results for COc1cccc(NC(=O)c2ccc(N3C(=O)C4CCC(C)CC4C3=O)cc2)c1 (stereo not given) ?
aSyn 5UTR inh: 6.2; A1 inh: 1.6; Mdm2-MdmX inh: -16.7; CSC inhib: -15.8; Beta cell apopt: -2.2

Results for Cc1c(OCC(=O)NCCN2CCOCC2)ccc2c(-c3ccccc3)cc(=O)oc12 ?
aSyn 5UTR inh: -3.1; A1 inh: 0.2; Mdm2-MdmX inh: 28.6; CSC inhib: 9.9; Beta cell apopt: -1.4

Results for Cc1ccc2c(SCC(=O)NCc3ccco3)nc(-c3ccc(F)cc3)nc2c1 ?
aSyn 5UTR inh: -41.0; A1 inh: -0.2; Mdm2-MdmX inh: 82.2*; CSC inhib: 0.7; Beta cell apopt: 6.8; Mdm2-MdmX conf: -5.8

Results for C=CCC[C@H](Cc1ccc(F)cc1)C(=O)OC[C@H](Cc1c[nH]c2ccccc12)NC(=O)[C@H](CC=C)CC(=O)NCCO ?
A1 inh: -0.8; Mdm2-MdmX inh: 33.3; CSC inhib: 7.2; Beta cell apopt: -4.5

What do the screens show for `CN(C)CC/C=C1\c2ccccc2Sc2cc(F)c(Cl)cc21`?
aSyn 5UTR inh: -3.6; A1 inh: 1.3; Mdm2-MdmX inh: 65.5*; CSC inhib: 26.9; Beta cell apopt: 24.9; Mdm2-MdmX conf: 27.7; Full FLuc ctr: 78.1*

How did OCc1cn(-c2ccccc2)nc1-c1ccc(-c2nn(-c3ccccc3)cc2CO)cc1 do in these assays?
aSyn 5UTR inh: 24.8; A1 inh: 0.6; Mdm2-MdmX inh: 28.8; Beta cell apopt: 7.9

Results for CCc1ccc2[nH]c(=O)c(CN(CCCN3CCOCC3)C(=O)Nc3cccc(Cl)c3)cc2c1 ?
aSyn 5UTR inh: -5.3; A1 inh: -0.7; Mdm2-MdmX inh: 50.1*; CSC inhib: 8.2; Beta cell apopt: 3.9; Mdm2-MdmX conf: 34.3

What do the screens show for `O=C(Nc1ccc(Cl)cc1)Nc1ccc(N2CCCC2)c(S(=O)(=O)Nc2ccccc2Cl)c1`?
aSyn 5UTR inh: 34.7; A1 inh: 1.0; Mdm2-MdmX inh: 95.8*; CSC inhib: 2.3; Beta cell apopt: 86.9*; Mdm2-MdmX conf: 90.2*; Full FLuc ctr: 24.0

Results for Cc1nc(NC(=O)CSc2nc3cccnc3n2C2CCCCC2)sc1C ?
aSyn 5UTR inh: 1.4; A1 inh: -0.2; Mdm2-MdmX inh: 56.9*; CSC inhib: -4.4; Beta cell apopt: 16.0; Mdm2-MdmX conf: 18.7; Full FLuc ctr: 96.3*

How did CCN(CC)c1ccc(/C=C(/C#N)c2nc3ccccc3[nH]2)c(OC(C)C)c1 do in these assays?
aSyn 5UTR inh: -211.1; A1 inh: -0.6; Mdm2-MdmX inh: 79.8*; CSC inhib: 71.3; Beta cell apopt: 39.9; Mdm2-MdmX conf: 76.7*; Full FLuc ctr: 87.6*

How did Cc1ccc(S(=O)(=O)Nc2ccc3c4c(cccc24)CC3)c(C)c1 do in these assays?
aSyn 5UTR inh: 10.2; A1 inh: -1.5; Mdm2-MdmX inh: 70.7*; CSC inhib: 51.5; Beta cell apopt: 9.9; Mdm2-MdmX conf: 60.4*; Full FLuc ctr: 53.4*

Results for O=C(c1ccc(COc2ccc(Cl)cc2Cl)o1)N1CCCC1 ?
aSyn 5UTR inh: -62.6; A1 inh: 0.0; Mdm2-MdmX inh: 4.6; CSC inhib: -6.2; Beta cell apopt: -1.4

How did COc1ccccc1NC(=O)c1cc2c(CO)cnc(C)c2oc1=Nc1ccc(OC)c(OC)c1 do in these assays?
aSyn 5UTR inh: -5.6; A1 inh: -0.4; Mdm2-MdmX inh: 64.8*; CSC inhib: 15.9; Beta cell apopt: 35.7; Mdm2-MdmX conf: 35.2
